Assay [1] in a line: qHTS assay for small molecules that induce genotoxicity in human embryonic kidney cells expressing luciferase-tagged ATAD5 (AID 651632). Also: nearly all actives have a fitted effect of over 15% in size. In short, it runs like this:
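DMSO vehicle served as the control. HEK293T reporter cells, 16 hr at 37C, then 30 min Amplite at room temperature; ATAD5 induction is measured as luciferase activity.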
On the technique in general: Quantitative high-throughput screening tests each substance at several concentrations.

The nature of assay [2]: qHTS assay for small molecule agonists of the p53 signaling pathway - cell viability (AID 651633; calls by dose curve; also: nearly all actives have a fitted effect of over 30% in size; also: potency is read from the fitted curve at half-maximal effect). The method, boiled down: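 p53RE-bla cells, seeded at 4,000 per well and rested 5 h at 37 C/5% CO2, received compounds in DMSO for 16 h at 37 C. CellTiter-Glo was then added, and luminescence was read after 30 min at room temperature to gauge cytotoxicity.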
The nature of assay [3]: qHTS assay for small molecules that induce genotoxicity in human embryonic kidney cells expressing luciferase-tagged ATAD5 - cell viability (AID 651634; calls by dose curve; also: nearly all actives have a fitted effect of over 25% in size; also: potency is read from the fitted curve at half-maximal effect). The method, boiled down:
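Here HEK293T cells with the ATAD5 luciferase reporter are incubated with test compounds for 15.5 hr, and cytotoxicity is then gauged by measuring protease activity in live cells using fluorescence.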

The nature of assay [4]: qHTS assay for small molecule disruptors of the mitochondrial membrane potential - cell viability (AID 720634; calls by dose curve; also: nearly all actives have a fitted effect of over 20% in size; also: potency is read from the fitted curve at half-maximal effect). In short, it runs like this: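 Viability of HepG2 cells is scored from ATP content by luminescence; cells are exposed to compound for 1 hr at 37 C and 5% CO2, then dosed with m-MPI dye before the CellTiter-Glo reagent.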
Assay [5] can be described thus: qHTS assay for small molecule disruptors of the mitochondrial membrane potential (AID 720635). Also: potency is read from the fitted curve at half-maximal effect. The method, boiled down:
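HepG2 cells (2,000/well) attached overnight at 37C, then took compound for 1 hr at 37C, 5% CO2. Mito-MPS dye was added for 30 min; fluorescence was read at 490/535 nm (monomers) and 540/590 nm (aggregates).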

Assay [6] is described as follows: qHTS assay to test for compound auto fluorescence at 590 nm (red) in HepG2 cells (AID 720674). The method, boiled down:
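Rose Bengal sodium served as the red fluorophore standard. HepG2 monolayers (overnight attachment, MEM with 10% FBS) were exposed to test compounds for 1 hr at 37 C and read at Ex 540/Em 590 nm.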

Assay [7] is described as follows: qHTS assay to test for compound auto fluorescence at 535 nm (green) in HepG2 cells (AID 720675).
Assay [8] in a line: qHTS assay to test for compound auto fluorescence at 460 nm (blue) in HEK293 cells (AID 720678). In short, it runs like this: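 HEK293 cells (2,000/well, medium with 10% dialyzed FBS) attached 4-5 hr, then exposed to compound overnight at 37C, 5% CO2. Blue fluorescence read at 405/460 nm, with triamterene as reference fluorophore.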
Assay [9] can be described thus: qHTS assay to test for compound auto fluorescence at 590 nm (red) in HEK293 cells (AID 720679). The method, boiled down: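 HEK293 cells (2,000/well, 10% dialyzed FBS) attached 4-5 hr, then dosed with compound or DMSO and incubated overnight at 37C, 5% CO2. Red fluorescence read at 540/590 nm, Rose Bengal sodium as reference fluorophore.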
Assay [10] is described as follows: qHTS assay to test for compound auto fluorescence at 460 nm (blue) in HEK293 cell free culture (AID 720681). In short, it runs like this:
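Test compounds were pinned into cell-free culture medium (DMEM with 10% FBS) and fluorescence was read directly at Ex/Em 405/460 nm. Signals were expressed as fluorescence equivalents of triamterene, with DMSO vehicle as control.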

A short description of assay [11]: qHTS assay to test for compound auto fluorescence at 535 nm (green) in HEK293 cell free culture (AID 720682). In short, it runs like this: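 Compounds were pin-transferred into cell-free DMEM with 10% FBS, and green fluorescence was read at excitation 485 nm and emission 535 nm. Intensities were expressed as fluorescein-equivalent values.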
A short description of assay [12]: qHTS assay to test for compound auto fluorescence at 590 nm (red) in HEK293 cell free culture (AID 720683). In short, it runs like this:
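Tox21 10K library compounds were pinned into cell-free DMEM with 10% FBS and fluorescence was read at excitation 540 nm. Activity is expressed as Rose Bengal sodium equivalency.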

Assay [13] can be described thus: qHTS assay to test for compound auto fluorescence at 590 nm (red) in HepG2 cell free culture (AID 720684). In short, it runs like this:
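Readout: intrinsic compound fluorescence at 590 nm emission after 540 nm excitation, scaled to Rose Bengal sodium. Matrix was cell-free MEM with 10% FBS; DMSO vehicle wells served as control.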

A short description of assay [14]: qHTS assay to test for compound auto fluorescence at 460 nm (blue) in HepG2 cell free culture (AID 720685). The method, boiled down:
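Cell-free plates of MEM plus 10% FBS received 23 nL compound or DMSO vehicle; blue-channel (405/460 nm) intensity scored against triamterene as reference fluorophore.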

A short description of assay [15]: qHTS assay to test for compound auto fluorescence at 535 nm (green) in HepG2 cell free culture (AID 720686).
Assay [16] can be described thus: qHTS assay to test for compound auto fluorescence at 460 nm (blue) in HepG2 cells (AID 720687). In short, it runs like this:
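Cells (2,000/well in MEM with 10% FBS) attached overnight at 37 C, then were exposed to compound or DMSO for 1 hr at 37 C, 5% CO2. Fluorescence read at Ex/Em 405/460 nm, expressed as triamterene-equivalent signal.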

Assay [17] addresses Glucocorticoid receptor (Homo sapiens) (UniProt P04150). As to the kind of experiment: qHTS assay to identify small molecule antagonists of the glucocorticoid receptor (GR) signaling pathway (AID 720692; active = well fitted inhibition curve with a large enough effect in the signal ratio in the repeat runs, not every such curve was filed as active; the % refers to the signal ratio). The method, boiled down:
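In a 1536-well cell format, compounds were added 4 h after seeding GR-bla HeLa cells, together with dexamethasone at 5 nM final; reporter activity was measured by FRET-substrate fluorescence following 18 h at 37 C.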

Assay [18] can be described thus: qHTS assay to test for compound auto fluorescence at 535 nm (green) in HEK293 cells (AID 720680).

Values joined by “and” are separate entries in the source; they are usually repeats but may differ in a detail not shown here. Identical values can stand only once. Inconclusive results are not listed. Active and inactive are the calls of the source. Unless noted, calls follow the shape of the dose curve; as a rule, active = well fitted curve in the direction sought with a large enough effect in the repeat runs; inconclusive = weak or mixed curves; inactive = no such curve, though single readings can be large; an effect the other way counts as inactive or inconclusive.

Glucocorticoid receptor (Homo sapiens), sequence (P04150 whole entry, looked up): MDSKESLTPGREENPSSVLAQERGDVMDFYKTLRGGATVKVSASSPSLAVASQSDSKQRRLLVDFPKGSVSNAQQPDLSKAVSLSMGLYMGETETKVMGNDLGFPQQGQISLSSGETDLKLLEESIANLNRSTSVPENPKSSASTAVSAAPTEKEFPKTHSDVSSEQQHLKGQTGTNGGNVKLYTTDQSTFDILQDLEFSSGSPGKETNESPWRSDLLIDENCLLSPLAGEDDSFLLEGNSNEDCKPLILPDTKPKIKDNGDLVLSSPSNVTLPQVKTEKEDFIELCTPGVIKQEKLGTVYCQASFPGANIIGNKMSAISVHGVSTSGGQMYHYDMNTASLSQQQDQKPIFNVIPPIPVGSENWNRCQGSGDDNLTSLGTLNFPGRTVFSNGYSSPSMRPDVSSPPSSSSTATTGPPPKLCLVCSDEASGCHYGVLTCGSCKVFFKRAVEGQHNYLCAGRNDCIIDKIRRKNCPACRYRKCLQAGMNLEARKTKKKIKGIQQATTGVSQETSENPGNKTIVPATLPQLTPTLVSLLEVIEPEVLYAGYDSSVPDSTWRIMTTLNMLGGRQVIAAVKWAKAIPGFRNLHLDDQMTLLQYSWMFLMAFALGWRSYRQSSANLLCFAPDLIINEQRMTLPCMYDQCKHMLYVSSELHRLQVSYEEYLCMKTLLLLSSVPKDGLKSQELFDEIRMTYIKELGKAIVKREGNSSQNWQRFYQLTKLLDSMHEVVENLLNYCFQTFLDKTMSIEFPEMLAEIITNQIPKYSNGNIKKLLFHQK

For the compound `c1ccc(N=Nc2ccccc2)cc1`, the Potency result in [1], in assay [2], in [3], in assay [4], in [5] and in assay [17] was “inactive” in each case. In addition, the compound was classed as inactive in [6], in assay [7], in assay [8], in assay [9], in assay [10] and in [11]. The result in [12], in assay [13], in assay [14], in assay [15] and in assay [16] was inactive.
As to `CCOc1cc(Oc2ccc(C(F)(F)F)cc2Cl)ccc1[N+](=O)[O-]`, the Potency result in assay [1], in [2], in assay [3] and in assay [17] was “inactive” throughout. Further, the Potency is 19.5 µM (active) in assay [4]; 17.4 µM (active) and 24.3 µM (active) in assay [5]. The compound was called inactive in assay [6], in [8], in assay [9], in [10], in assay [11] and in assay [12]. The result in [14], in [15] and in [16] was inactive.
On to `CC(C)(OOC(C)(C)c1ccccc1)c1ccccc1`, for which the Potency result in [1], in assay [2], in [3], in assay [4] and in assay [17] was “inactive” each time. In addition, the Potency in assay [5] is 60.3 µM (active). Also, the outcome in [6], in assay [8], in assay [9], in assay [18], in assay [11] and in assay [12] was inactive. Also, the call in assay [13], in assay [14], in assay [15] and in assay [16] was inactive.
With `N#CC(Br)Br`, the Potency result in [1], in [2], in [3], in assay [4], in [5] and in assay [17] was “inactive” in each case. For the same compound, the call in assay [6], in [7], in assay [8], in assay [9], in [18] and in assay [10] was inactive. Besides, the call in assay [11], in [12], in assay [14], in assay [15] and in [16] was inactive.
Take `Nc1ccc(-c2ccc(N)c(N)c2)cc1N`: the Potency result in assay [1], in assay [3] and in assay [4] was “inactive” each time. In addition, the Potency in assay [2] is 48.6 µM (active); in assay [5], 216 nM (active) and 7.7 µM (active). In addition, the compound was classed as inactive in assay [6], in assay [7], in [8], in assay [9], in assay [18] and in assay [11]. In addition, the call in assay [12], in assay [13], in [14], in assay [15] and in [16] was inactive.
On to `C=CC(=O)OCCO`, for which the Potency result in assay [1], in assay [2], in assay [3], in assay [4] and in assay [5] was “inactive” throughout. Further, the call in assay [6], in [8], in assay [9], in assay [18], in assay [10] and in assay [11] was inactive. For the same compound, the compound was classed as inactive in assay [12], in [13], in [14], in assay [15] and in [16].
Take `COP(=O)(OC)OC`: the Potency entry in assay [1], in assay [2], in [3], in assay [4], in [5] and in [17] was “inactive” in each case. The compound was classed as inactive in assay [6], in [7], in [8], in assay [9], in assay [10] and in [11]. In addition, the outcome in assay [12], in [14], in assay [15] and in assay [16] was inactive.
Take `O=[N+]([O-])c1ccc(O)c([N+](=O)[O-])c1`: the Potency entry in assay [1] and in [2] was “inactive” in each case. Further, the Potency is 27.4 µM (active) and 27.3 µM (active) in assay [3]; 10.9 µM (active) in assay [4]; 689 nM (active) and 545 nM (active) in assay [5]. In addition, the compound was called inactive in assay [7], in assay [8], in assay [9], in assay [18], in assay [10] and in [11]. The outcome in assay [12], in assay [14], in assay [15] and in assay [16] was inactive.

Values taken from PubChem BioAssay (Tox21).
